Measurements taken from PubChem BioAssay (NCATS).
Several values for one entry are separate records, joined by “and”; a condition that tells them apart may be missing. Identical values can stand only once. Results filed as inconclusive are left out. Activity calls are given as the source filed them. Unless noted, the call rests on the fitted dose curve; in most records, active means well fitted curve in the direction sought with a large enough effect; inconclusive means small, poorly fitted or top-dose-only effect, or another doubt; inactive means no such curve, though single readings can be large; an effect the other way counts as inactive or inconclusive.

Tests used:
[1] = Cell Viability - N2a (AID 540); details: N2a mouse neuroblastoma cell viability; activity change, negative = cytotoxicity: at 92.2 µM (top of the series);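 further: cells exposed to compound for 40 h at 37 °C; plate controls were DMSO alone for no effect and tamoxifen control for full effect; nearly all actives have a fitted effect of over 45% in size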
Method in brief: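 Luminescent ATP signal (CellTiter-Glo, 20 min at room temperature) served as the viability read-out after N2a cells were treated with compounds for 40 hours at 37 °C. Concentration-response data were fitted to the Hill equation for AC50.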

[2] = Cell Viability - Renal Proximal Tubule (AID 545); details: renal proximal tubule cells viability, primary cells of rat origin; at 91.7 µM (top of the series);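 further: 0% = DMSO only and -100% = 100 µM tamoxifen; nearly all actives have a fitted effect of over 40% in size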
Method in brief: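 Primary rat renal proximal tubule cells (1000/well) were treated with compounds for 40 hr at 37 °C in complete medium. Intracellular ATP was measured by CellTiter-Glo luminescence, and AC50 values came from Hill-equation fits of concentration-response data.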

[3] = MultiTox-Fluor Cytotoxicity Assay - LYMP1-003 - Dead Cells (AID 961);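 further: 0% = DMSO and 100% = tetraoctylammonium bromide; nearly all actives have a fitted effect of over 70% in size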
Method in brief: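 LYMP1-003 human lymphoblastoid cells (2500/well) exposed to compound 16 h at 37 C in complete medium; dead-cell protease read with bis-AAF-R110 fluorescence (Ex/Em 485/520) after 60 min at room temperature. Normalized to DMSO and 15 uM tetraoctylammonium bromide; AC50 from Hill fit.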

[4] = Cell Viability - LYMP2-003 (AID 965);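 further: cells exposed to compounds for 24 h before reading; 0% = DMSO only and full effect = 92 µM tetraoctylammonium bromide; nearly all actives have a fitted effect of over 50% in size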
Method in brief: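 Human lymphoblastoid cells (2500/well) were pre-incubated 5 hr at 37 C, then exposed to compounds over a concentration range for 24 hr at 37 C. Intracellular ATP was read by CellTiter-Glo luminescence; AC50 came from Hill-equation fits.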

[5] = Cell Viability - LYMP2-005 (AID 967);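 further: plate controls were DMSO only for no effect and 92 µM tetraoctylammonium bromide control for full effect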
Method in brief: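 CellTiter-Glo luminescence (cellular ATP) read-out; LYMP2-005 lymphoblastoid cells, 2500/well, 5 h pre-incubation, then 24 h compound exposure at 37 C in complete medium. Tetraoctylammonium bromide positive control; AC50 by standard Hill fit.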

[6] = Cell Viability - LYMP2-009 (AID 968);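 further: 0% = DMSO alone and the full-kill end = tetraoctylammonium bromide at 92 µM; nearly all actives have a fitted effect of over 55% in size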
[7] = Cell Viability - LYMP2-015 (AID 971);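 further: 0% = DMSO only and full effect = 92 µM tetraoctylammonium bromide; nearly all actives have a fitted effect of over 55% in size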
Method in brief: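 Luminescent ATP read-out (CellTiter-Glo) served as the viability measure after lymphoblastoid cells were exposed to compounds for 24 hours at 37 C. Concentration-response data were fitted with the Hill equation to give AC50.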

[8] = Cell Viability - LYMP2-019 (AID 973);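 further: 0% = DMSO alone and full effect = 92 µM tetraoctylammonium bromide; nearly all actives have a fitted effect of over 55% in size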
Method in brief: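 Luminescent ATP read-out (CellTiter-Glo, 30 min room temperature) served as the viability measure after 24 hr treatment of lymphoblastoid cells at 37 C. Concentration-response data were fitted to the Hill equation for AC50.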

[9] = Cell Viability - LYMP2-021 (AID 974);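 further: compound exposure lasts 24 hours at 37 °C; on the % scale 0 is the no-effect control and ±100 the full control effect; nearly all actives have a fitted effect of over 55% in size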
Method in brief: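 Plate 2500 lymphoblastoid cells per well and incubate 5 hr at 37 C. Add compounds over a concentration range and incubate 24 hr at 37 C. Add CellTiter-Glo, wait 30 min at room temperature, read luminescence.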

[10] = Cell Viability - LYMP2-023 (AID 975)
Method in brief: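 2500 cells/well, 5 hr 37 C; cpd 24 hr 37 C; CellTiter-Glo, 30 min RT; luminescence. qHTS conc-response, Hill fit -> AC50. Pos ctrl tetraoctylammonium bromide.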

[11] = Cell Viability - LYMP2-025 (AID 976);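 further: plate controls were DMSO only for no effect and tetraoctylammonium bromide control for full effect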
Method in brief: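 Seed 2500 LYMP2-025 cells/well; 5 hr at 37 C; add compound; 24 hr at 37 C; add CellTiter-Glo; 30 min RT; read luminescence. AC50 from Hill-modelled concentration-response.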

[12] = Cell Viability - LYMP2-002 (AID 977);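 further: plate controls were DMSO only for no effect and 92 µM tetraoctylammonium bromide for full effect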
Method in brief: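 Cytotoxicity is scored as concentration-dependent loss of cellular ATP in a human lymphoblastoid line after 24 hr compound treatment at 37 C. AC50 is obtained by modelling concentration-response data with the Hill equation.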

[13] = Cell Viability - LYMP2-006 (AID 978); further: on the % scale 0 is the no-effect control and ±100 the full control effect; nearly all actives have a fitted effect of over 60% in size
Method in brief: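 Human lymphoblastoid cells, 2500 per well, were preincubated 5 hr at 37 C, then exposed to compounds for 24 hr at 37 C in complete medium. Viability was read as intracellular ATP by CellTiter-Glo luminescence; AC50 from Hill-equation fits of qHTS concentration-response data.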

[14] = Cell Viability - LYMP2-008 (AID 980); further: on the % scale 0 is the no-effect control and ±100 the full control effect; nearly all actives have a fitted effect of over 60% in size
Method in brief: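 qHTS, human lymphoblastoid line, 2500 cells/well; 5 hr preincubation, 24 hr compound, 37 C. CellTiter-Glo ATP luminescence. AC50 via Hill equation. Tetraoctylammonium bromide positive control.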

[15] = Cell Viability - LYMP2-014 (AID 983);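 further: plate controls were DMSO only for no effect and 92 µM tetraoctylammonium bromide for full effect; nearly all actives have a fitted effect of over 50% in size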
Method in brief: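 Luminescent ATP signal (CellTiter-Glo, 30 min at room temperature) serves as the viability read-out after 24 hr compound exposure at 37 C. Cells were seeded at 2500 per well and settled 5 hr beforehand.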

[16] = Cell Viability - LYMP2-016 (AID 984)
Method in brief: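 Human lymphoblastoid cells (LYMP2-016), 2500/well in complete medium, preincubated 5 hr at 37 C, then compound-treated 24 hr at 37 C. Intracellular ATP read by CellTiter-Glo luminescence after 30 min at room temperature; AC50 from Hill-equation concentration-response fits.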

[17] = Cell Viability - LYMP2-026 (AID 989); further: on the % scale 0 is the no-effect control and ±100 the full control effect; nearly all actives have a fitted effect of over 50% in size
Method in brief: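 Luminescent ATP signal (CellTiter-Glo, 30 min room temperature) measures viable lymphoblastoid cells after 24 hr compound treatment at 37 C. Decreased ATP reflects acute toxicity; AC50 values come from Hill-equation modeling.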

[18] = Cell Viability - LYMP1-002 - Assay at 40 hr (AID 994);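 further: 0% = DMSO only and full inhibition = 92 µM tetraoctylammonium bromide; nearly all actives have a fitted effect of over 60% in size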
Method in brief: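 Luminescent ATP signal served as the viability readout, with decreases taken as toxicity. Cells were treated with compounds across a concentration range for 40 hours at 37 C, and AC50 values came from standard Hill modeling.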

[19] = target: Thyroid hormone receptor beta (Homo sapiens) (UniProt P10828); experiment: qHTS assay for small molecule agonists of thyroid hormone receptor beta signaling (AID 588545; calls by dose curve)
Thyroid hormone receptor beta (Homo sapiens), sequence (P10828 whole entry, looked up): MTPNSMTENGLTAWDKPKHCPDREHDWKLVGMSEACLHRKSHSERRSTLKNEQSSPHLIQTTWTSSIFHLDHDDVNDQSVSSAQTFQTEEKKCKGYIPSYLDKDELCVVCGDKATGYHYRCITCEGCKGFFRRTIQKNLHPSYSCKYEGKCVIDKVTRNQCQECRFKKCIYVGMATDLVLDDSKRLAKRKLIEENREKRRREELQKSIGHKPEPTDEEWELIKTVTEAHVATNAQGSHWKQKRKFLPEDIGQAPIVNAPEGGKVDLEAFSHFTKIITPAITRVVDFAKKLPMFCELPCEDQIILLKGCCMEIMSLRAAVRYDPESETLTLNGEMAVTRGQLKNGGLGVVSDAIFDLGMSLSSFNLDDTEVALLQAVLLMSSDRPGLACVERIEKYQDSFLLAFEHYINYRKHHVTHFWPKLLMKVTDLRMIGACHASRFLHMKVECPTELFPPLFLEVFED
Method in brief: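 HEK 293 TR-UAS-bla; agonist mode; 18 hrs, 37 C; CCF4, ex 405/em 460 and 530 nm; norm. T3 10 nM = 100%, DMSO = 0%; Hill fit → EC50, efficacy.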

[20] = target: Retinoic acid receptor RXR-alpha (Homo sapiens) (UniProt P19793); experiment: qHTS assay for small molecule antagonists of retinoid X receptor alpha signaling (AID 588546; active means well fitted inhibition curve with a large enough effect in the signal ratio, with a control signal flat, not every such curve was filed as active; the % refers to the signal ratio;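 further: cells stimulated with 9-cis-retinoic acid as agonist; on the % scale 0 is the no-effect control and ±100 the full control effect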); details: HEK293T RXRa-UAS-bla, beta-lactamase ratio, antagonist mode
Retinoic acid receptor RXR-alpha (Homo sapiens), sequence (P19793 whole entry, looked up): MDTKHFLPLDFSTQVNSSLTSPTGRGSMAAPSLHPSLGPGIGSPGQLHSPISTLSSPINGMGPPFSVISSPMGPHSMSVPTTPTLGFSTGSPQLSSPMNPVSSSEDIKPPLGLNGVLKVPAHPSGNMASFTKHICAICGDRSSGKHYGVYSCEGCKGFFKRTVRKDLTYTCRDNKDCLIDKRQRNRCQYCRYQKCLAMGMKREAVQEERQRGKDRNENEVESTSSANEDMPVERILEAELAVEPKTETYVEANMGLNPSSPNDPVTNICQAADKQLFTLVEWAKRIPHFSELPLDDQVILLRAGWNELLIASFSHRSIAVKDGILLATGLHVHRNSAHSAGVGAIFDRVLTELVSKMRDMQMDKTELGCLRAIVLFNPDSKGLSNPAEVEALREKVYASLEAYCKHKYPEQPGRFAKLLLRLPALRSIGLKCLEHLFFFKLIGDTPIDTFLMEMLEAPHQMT
Method in brief: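 Beta-lactamase reporter inhibition, read as CCF4 fluorescence ratio (ex 405, em 460/530 nm) after 2 h at RT. HEK293T UAS-bla cells, 2500/well, were stimulated with 9-cis-RA at 500 or 100 nM final alongside test compound for 18 h at 37 C.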

Cc1ccc([N+](=O)[O-])c(C)c1
inactive: activity change, negative = cytotoxicity [1] -14.6% | activity change, negative = cytotoxicity [2] -0.903% | Potency [3] | Potency [4] | Potency [5] | Potency [6] | Potency [7] | Potency [8] | Potency [9] | Potency [10] | Potency [11] | Potency [12] | Potency [13] | Potency [14] | Potency [15] | Potency [16] | Potency [17] | Potency [18] | outcome [19] | max response [20] -1.42% and 0.976%

O=C(O)c1ccc(O)cc1O
inactive: activity change, negative = cytotoxicity [1] 7.6% and 11% | activity change, negative = cytotoxicity [2] -3.65% and 5.93% | Potency [3] | Potency [4] | Potency [5] | Potency [6] | Potency [7] | Potency [8] | Potency [9] | Potency [10] | Potency [11] | Potency [12] | Potency [13] | Potency [14] | Potency [15] | Potency [16] | Potency [17] | Potency [18] | outcome [19] | max response [20] 1.87%

CCO
inactive: activity change, negative = cytotoxicity [1] -0.0856% | activity change, negative = cytotoxicity [2] -3.41% | Potency [3] | Potency [4] | Potency [5] | Potency [6] | Potency [7] | Potency [8] | Potency [9] | Potency [10] | Potency [11] | Potency [12] | Potency [13] | Potency [14] | Potency [15] | Potency [16] | Potency [17] | Potency [18] | outcome [19] | max response [20] -6.86%

Clc1cc(Cl)c(Cl)c(Cl)c1Cl
inactive: activity change, negative = cytotoxicity [1] -10.3% | activity change, negative = cytotoxicity [2] -5.98% | Potency [3] | Potency [4] | Potency [5] | Potency [6] | Potency [7] | Potency [8] | Potency [9] | Potency [10] | Potency [11] | Potency [12] | Potency [13] | Potency [14] | Potency [15] | Potency [16] | Potency [17] | Potency [18] | outcome [19] | max response [20] -0.48% and -22.2%

OCCNCCO
inactive: activity change, negative = cytotoxicity [1] 6.19% | activity change, negative = cytotoxicity [2] -1.22% | Potency [3] | Potency [4] | Potency [5] | Potency [6] | Potency [7] | Potency [8] | Potency [9] | Potency [10] | Potency [11] | Potency [12] | Potency [13] | Potency [14] | Potency [15] | Potency [16] | Potency [17] | Potency [18] | max response [20] -2.15% and -2.6%
